The values below come from PubChem BioAssay (NCATS).

Test [1] can be described thus: Cell Viability - HepG2 (AID 433; calls by dose curve;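 further: potency means the concentration at half of the fitted maximal effect; cells exposed to compound for 40 hours; potency for ATP loss meaning cytotoxicity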). The note with it: qHTS. In a few lines: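 HepG2 cells, 1500 per well, treated 40 hr at 37 °C in complete medium; viability from intracellular ATP by CellTiter-Glo luminescence. Normalized to DMSO and 100 uM tamoxifen; AC50 from Hill fit of qHTS concentration-response.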
A general note: In qHTS, concentration-response curves come from the screen itself.

The nature of test [2]: Cell Viability - SH-SY5Y (AID 544).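 Further: cells exposed to compound for 40 hours; nearly all actives have a fitted effect of over 55% in size.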 Further: potency means the concentration at half of the fitted maximal effect.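 On viability change, negative = cytotoxic: 0% = DMSO alone and -100% = 100 µM tamoxifen.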 The conditions noted are these: SH-SY5Y neuroblastoma cell viability; viability change, negative = cytotoxic: at 92.2 µM (top of the series). Summed up: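 Luminescent ATP read-out (CellTiter-Glo) measures loss of viable SH-SY5Y neuroblastoma cells after 40 hr compound exposure at 37 °C. AC50 values derive from standard Hill modelling of qHTS concentration-response data.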

A short description of test [3]: Cellular Toxicity (caspase-3) SHSY5Y (AID 657). In a few lines:
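SH-SY5Y human neuroblastoma cells, 1500/well, exposed to compound for 16 hours at 37 °C in complete medium. Caspase-3/7 activity read by Caspase-Glo luminescence after 1 hr at room temperature, normalized to DMSO and 10 uM staurosporine; AC50 from Hill fit.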

Test [4] in a line: Cellular Toxicity (caspase-3) N2a (AID 665).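 Further: compound exposure lasted 16 h at 37 °C before readout.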 Summed up: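 N2a cells, 1500/well, 5 h settle at 37 °C; cpd 16 h, 37 °C; Caspase-Glo 3/7, 1 h RT; luminescence. Norm: DMSO = 0, 10 uM staurosporine = 100%. AC50, Hill fit.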
Test [5] can be described thus: MultiTox-Fluor Cytotoxicity Assay - LYMP1-001 - Live Cells (AID 947).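 Further: 0% = DMSO only and full inhibition = tetraoctylammonium bromide control.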
Test [6] is described as follows: MultiTox-Fluor Cytotoxicity Assay - LYMP1-002 - Dead Cells (AID 960). Further: nearly all actives have a fitted effect of over 60% in size. Summed up:
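LYMP1-002 cells 2500/well; 5 hr 37 C pre-incubation; compound 16 hr 37 C; MultiTox-Fluor reagent 60 min RT; dead-cell fluor Ex/Em 485/520. Norm. to DMSO (0%) vs 15 uM tetraoctylammonium bromide (100%); Hill AC50.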

The nature of test [7]: Cell Viability - LYMP2-006 (AID 978). Further: on the % scale 0 is the no-effect control and ±100 the full control effect; nearly all actives have a fitted effect of over 60% in size. Summed up:
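Human lymphoblastoid cells (LYMP2-006), 2500/well in complete medium, were treated with compound for 24 hr at 37 C. Cellular ATP was read by CellTiter-Glo luminescence after 30 min, and AC50 values came from Hill-equation fits of concentration-response data.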

The nature of test [8]: Cell Viability - LYMP2-014 (AID 983).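 Further: plate controls were DMSO only for no effect and 92 µM tetraoctylammonium bromide for full effect; nearly all actives have a fitted effect of over 50% in size.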 Summed up: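 Luminescent ATP signal (CellTiter-Glo, 30 min at room temperature) serves as the viability read-out after 24 hr compound exposure at 37 C. Cells were seeded at 2500 per well and settled 5 hr beforehand.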
A short description of test [9]: Cell Viability - LYMP2-016 (AID 984). Further: on the % scale 0 is the no-effect control and ±100 the full control effect; nearly all actives have a fitted effect of over 55% in size. Summed up: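 Human lymphoblastoid LYMP2-016 cells, 2500 per well, treated with compounds for 24 h at 37 C. Viability read as intracellular ATP by CellTiter-Glo luminescence after 30 min at room temperature; AC50 from Hill fits of concentration-response.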
The target of test [10] is Voltage-gated inwardly rectifying potassium channel KCNH2 (Homo sapiens) (UniProt Q12809). As to the kind of experiment: qHTS Assay for Small Molecule Inhibitors of the Human hERG Channel Activity (AID 588834).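 Further: top concentration of the series differs between compounds; on the % scale 0 is the no-effect control and ±100 the full control effect; lower thallium flux fluorescence means stronger hERG block; nearly all actives have a fitted effect of over 50% in size.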 Summed up: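 U2OS cells BacMam-transduced with hERG, 2000 cells/well, compound ~10 min at 37 °C before stimulation buffer. FluxOR thallium flux fluorescence read kinetically on FDSS; decrease indicates block; AC50 from Hill fits.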

Test [11] can be described thus: qHTS assay for cell viability of HEK293 cells (AID 743288). Further: on the % scale 0 is the no-effect control and ±100 the full control effect; nearly all actives have a fitted effect of over 50% in size. The note with it: ATP luminescence (CellTiter-Glo), 18 h, stronger effect = lower value. In a few lines: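 Parental HEK293 cells, 2,000 per well, preincubated at least 5 h at 37 C, then exposed to compounds in DMSO for 18 h at 37 C. Viability by CellTiter-Glo ATP luminescence after 30 min at room temperature.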
Test [12] is described as follows: Cellular Toxicity (caspase-3) H-4-II-E (AID 663).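 Further: cells exposed to compound for 16 hr before readout; 0% = DMSO basal and 100% = 100 µM tamoxifen.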 The note with it: Potency: caspase-3 activation. In a few lines: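 Rat hepatoma H-4-II-E cells (1500/well) plated 5 hr, then exposed to compound titrations for 16 hr at 37 °C. Caspase-Glo 3/7 luminescence read after 20 min at RT; data normalized to DMSO and 100 uM tamoxifen, AC50 from Hill fits.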
A short description of test [13]: Cellular Toxicity (caspase-3) Renal Proximal Tubule (AID 667).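 Further: cells exposed to compound for 16 hours at 37 °C before detection; 0% = DMSO basal and 100% = 10 µM staurosporine.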 In a few lines:
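Freshly isolated primary rat kidney proximal tubule cells, 1000/well, treated 16 hr at 37 °C, then Caspase-Glo 3/7 luminescence after 1 hr. Normalized to DMSO and 10 uM staurosporine; AC50 from Hill fit.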

The nature of test [14]: Cell Viability - LYMP2-002 (AID 977).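 Further: compound exposure lasted 24 h at 37 °C; plate controls were DMSO only for no effect and 92 µM tetraoctylammonium bromide for full effect.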 Summed up:
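Human lymphoblastoid LYMP2-002 cells, 2500 per well, exposed to compounds for 24 h at 37 C in complete medium; viability read as intracellular ATP by CellTiter-Glo luminescence, AC50 from Hill fits.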

Test [15] can be described thus: Cell Viability - LYMP1-002 - Assay at 24 hr (AID 993). Further: on the % scale 0 is the no-effect control and ±100 the full control effect. In a few lines: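 Cells plated 2500/well, 5 hr 37 C; compounds added, 24 hr 37 C; CellTiter-Glo added, 30 min RT; luminescence read. Tetraoctylammonium bromide positive control. Hill-equation AC50.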
The nature of test [16]: qHTS assay for small molecule agonists of retinoid X receptor alpha signaling (AID 588544; calls by dose curve;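 on activation: 0% = DMSO basal wells and 100% = reference agonist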). The conditions noted are these: HEK293T RXRa-UAS-bla, beta-lactamase reporter, 18 h; 530 nm emission.
For test [17], the target named is Retinoic acid receptor RXR-alpha (Homo sapiens) (UniProt P19793). The test is described as above.
Test [18] deals with Tumor necrosis factor (Homo sapiens) (UniProt P01375). Description: qHTS assay to identify small molecules that stimulate Tumor Necrosis Factor-alpha (TNF-alpha) secretion (AID 651757; active means well fitted curve in the direction sought with a large enough effect in the signal ratio; the % refers to the signal ratio; further: 0% is about no effect). In a few lines: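 Read-out is HTRF, a TR-FRET sandwich of cryptate- and XL665-labeled anti-TNF-alpha antibodies detecting cytokine secreted by THP-1 cells. Cells had been incubated with test compounds at 37 C for 17 hrs beforehand.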

Test [19] is described as follows: qHTS assay for small molecule antagonists of the retinoid-related orphan receptor gamma (ROR-gamma) signaling pathway - cell viability counter screen (AID 720652; active means well fitted curve in the direction sought with a large enough effect in the repeat runs; an effect the other way counts as inactive or inconclusive;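 further: compound exposure lasted 16 hr before ATP read; on the % scale 0 is the no-effect control and ±100 the full control effect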). In a few lines:
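Luminescence from CellTiter-Glo after 30 min at room temperature reported cellular ATP as the cytotoxicity measure. Cells were the CHO reporter line with doxycycline-induced ROR-gamma expression, exposed to compound for 16 hr at 37 C.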

A short description of test [20]: qHTS assay for small molecule activators of the human pregnane X receptor (PXR) signaling pathway (AID 720659; call rule not given here; further: 0% is about no effect).

Several values for one entry are separate records, joined by “and”; a condition that tells them apart may be missing. Equal values may be shown once. Results filed as inconclusive are left out. Activity calls are given as the source filed them. Unless noted, the call rests on the fitted dose curve; in most records, active means well fitted curve in the direction sought with a large enough effect; inconclusive means small, poorly fitted or top-dose-only effect, or another doubt; inactive means no such curve, though single readings can be large; an effect the other way counts as inactive or inconclusive.

Sequence of Tumor necrosis factor (Homo sapiens) (P01375 whole entry, looked up): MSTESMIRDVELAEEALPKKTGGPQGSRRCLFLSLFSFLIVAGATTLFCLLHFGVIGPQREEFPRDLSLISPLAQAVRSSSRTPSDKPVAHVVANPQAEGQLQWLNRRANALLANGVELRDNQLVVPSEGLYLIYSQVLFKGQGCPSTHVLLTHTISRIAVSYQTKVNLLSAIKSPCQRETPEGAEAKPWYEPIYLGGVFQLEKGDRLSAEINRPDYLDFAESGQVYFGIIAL
Sequence of Voltage-gated inwardly rectifying potassium channel KCNH2 (Homo sapiens) (Q12809 whole entry, looked up): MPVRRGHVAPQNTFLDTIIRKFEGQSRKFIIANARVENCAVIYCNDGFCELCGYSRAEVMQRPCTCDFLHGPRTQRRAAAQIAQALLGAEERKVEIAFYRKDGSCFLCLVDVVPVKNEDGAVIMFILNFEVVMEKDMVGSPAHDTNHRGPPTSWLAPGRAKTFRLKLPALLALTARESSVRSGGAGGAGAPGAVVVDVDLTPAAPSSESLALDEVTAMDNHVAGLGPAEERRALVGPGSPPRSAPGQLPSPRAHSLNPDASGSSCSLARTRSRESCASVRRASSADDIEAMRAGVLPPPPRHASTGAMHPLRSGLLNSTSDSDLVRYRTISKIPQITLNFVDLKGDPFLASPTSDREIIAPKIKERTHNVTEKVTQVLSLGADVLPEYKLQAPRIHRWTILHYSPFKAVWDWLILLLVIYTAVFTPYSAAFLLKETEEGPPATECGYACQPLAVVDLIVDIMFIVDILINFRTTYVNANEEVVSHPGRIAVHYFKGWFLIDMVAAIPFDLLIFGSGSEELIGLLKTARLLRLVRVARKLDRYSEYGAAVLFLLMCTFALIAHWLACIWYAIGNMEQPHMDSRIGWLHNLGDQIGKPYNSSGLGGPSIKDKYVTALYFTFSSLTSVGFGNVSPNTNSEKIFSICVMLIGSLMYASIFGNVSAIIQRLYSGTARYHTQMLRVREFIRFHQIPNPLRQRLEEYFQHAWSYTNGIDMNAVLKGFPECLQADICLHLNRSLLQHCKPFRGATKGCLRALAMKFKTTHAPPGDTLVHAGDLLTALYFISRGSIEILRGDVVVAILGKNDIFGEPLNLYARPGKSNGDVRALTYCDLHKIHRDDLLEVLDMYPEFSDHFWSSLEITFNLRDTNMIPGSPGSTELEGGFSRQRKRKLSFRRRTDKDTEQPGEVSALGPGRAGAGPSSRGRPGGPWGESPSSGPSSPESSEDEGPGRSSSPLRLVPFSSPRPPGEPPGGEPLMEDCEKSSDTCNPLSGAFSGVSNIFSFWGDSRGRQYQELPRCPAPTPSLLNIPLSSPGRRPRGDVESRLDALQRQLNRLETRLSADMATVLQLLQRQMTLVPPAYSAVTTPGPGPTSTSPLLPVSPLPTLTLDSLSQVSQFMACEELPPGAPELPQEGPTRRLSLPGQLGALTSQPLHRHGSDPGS
Sequence of Retinoic acid receptor RXR-alpha (Homo sapiens) (P19793 whole entry, looked up): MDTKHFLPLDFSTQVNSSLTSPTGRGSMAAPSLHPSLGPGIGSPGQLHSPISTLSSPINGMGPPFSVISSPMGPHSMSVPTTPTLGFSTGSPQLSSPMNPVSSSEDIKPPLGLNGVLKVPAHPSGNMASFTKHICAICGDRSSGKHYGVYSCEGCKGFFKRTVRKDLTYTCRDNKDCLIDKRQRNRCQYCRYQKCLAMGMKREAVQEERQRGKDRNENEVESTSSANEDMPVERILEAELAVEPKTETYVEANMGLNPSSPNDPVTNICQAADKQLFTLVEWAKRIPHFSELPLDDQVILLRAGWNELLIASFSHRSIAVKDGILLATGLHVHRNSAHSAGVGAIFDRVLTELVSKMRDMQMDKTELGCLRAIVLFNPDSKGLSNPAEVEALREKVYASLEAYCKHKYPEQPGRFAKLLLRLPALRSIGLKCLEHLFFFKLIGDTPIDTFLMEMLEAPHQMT

In the case of `Nc1cc(Cl)ccc1O`, in test [1], the Potency was > 92 µM (inactive). Moreover, the viability change, negative = cytotoxic in test [2] was -87.6% (active). For the same molecule, the result in test [3], in test [4] and in test [5] was inactive. Moreover, the Potency result in test [6], in test [7], in test [8], in test [9] and in test [10] was “inactive” in each case. In addition, the max response in [11] is -15.2% (inactive).
In the case of `Oc1cccc(Cl)c1`, the Potency in test [1] is > 92 µM (inactive). Besides, the Potency entry in test [2], in test [12], in [6], in [14], in [7] and in [8] was “inactive” throughout. Also, the Potency entry in [9], in test [15], in [10] and in test [19] was “inactive” in each case. The molecule was called inactive in [4], in test [13], in [5], in [17], in [18] and in [20]. In addition, the max response was -0.644% in [16] and 0.616% (inactive) in [11].
Consider `CC(C)(C)OOC(=O)c1ccccc1`, for which the Potency in test [1] was > 92 µM (inactive). Further, the Potency result in [12], in [6], in test [14], in [7], in test [8] and in test [9] was “inactive” throughout. Besides, the Potency result in test [15], in [10] and in test [19] was “inactive” throughout. The molecule was called inactive in [4], in test [13], in test [17], in test [18] and in test [20]. Besides, the max response in test [16] is 3.54% and -7.62%; in test [11], 7.08% (inactive) and -4.29% (inactive).
Consider `O=[N+]([O-])c1ccc(O)c([N+](=O)[O-])c1`, for which the Potency in test [1] is > 92 µM (inactive). The Potency result in [2], in [12], in test [6], in test [14], in test [7] and in [8] was “inactive” throughout. For the same molecule, the Potency result in test [9], in test [15] and in test [19] was “inactive” in each case. In addition, the result in test [3], in [13], in [17], in [18] and in test [20] was inactive. Besides, the values for the max response in test [16] and in [11] were -6.65% and -1.57% (inactive), respectively.
In the case of `Cc1cc(N=Nc2ccccc2C)ccc1N`, in [1], the Potency was > 92 µM (inactive). The outcome in test [3], in [4], in [13] and in [5] was inactive. The Potency entry in test [14], in [7], in test [8], in test [9] and in [15] was “inactive” in each case. In test [11], the max response was -13.3% (inactive) and -11.6% (inactive).
Consider `C(CCOCC1CO1)COCC1CO1` (centres undefined), for which the Potency in [2] is 31.6 µM (active). Also, the call in test [3], in test [4], in test [13], in test [5], in test [17] and in test [18] was inactive. The molecule was classed as inactive in test [20]. Besides, the Potency entry in [12], in test [6], in test [14], in [8], in test [9] and in test [10] was “inactive” each time. In addition, the Potency entry in [19] was “inactive”. For the same molecule, in [16], the max response is -1.76%.
Take `Cc1cccc(N)c1C`: the Potency entry in test [2], in test [12], in test [6], in [14], in [7] and in test [8] was “inactive” each time. The Potency entry in test [15], in [10] and in test [19] was “inactive” in each case. Besides, the outcome in test [3], in test [4], in [13], in test [5], in test [17] and in test [18] was inactive. Also, the outcome in [20] was inactive. The values for the max response in test [16] and in test [11] were -3.13% and -7.16% (inactive), respectively.
